For test [1], the target named is Serine/threonine-protein kinase MARK2 (Homo sapiens) (UniProt Q7KZI7). The note with it: at 1 µM.
Test [2] concerns the target PAS domain-containing serine/threonine-protein kinase (Homo sapiens) (UniProt Q96RG2). The note with it: at 0.1 µM.
For test [3] the target is unchanged. The note with it: at 1 µM.
In test [4] the target is Phosphorylase b kinase gamma catalytic chain, skeletal muscle/heart isoform (Homo sapiens) (UniProt Q16816). Conditions: at 0.1 µM.
The target is the same in test [5]. The note with it: at 1 µM.
Test [6] addresses T1, Phosphorylase b kinase gamma catalytic chain, liver/testis isoform (Homo sapiens) (UniProt P15735).
T1 sequence (whole entry): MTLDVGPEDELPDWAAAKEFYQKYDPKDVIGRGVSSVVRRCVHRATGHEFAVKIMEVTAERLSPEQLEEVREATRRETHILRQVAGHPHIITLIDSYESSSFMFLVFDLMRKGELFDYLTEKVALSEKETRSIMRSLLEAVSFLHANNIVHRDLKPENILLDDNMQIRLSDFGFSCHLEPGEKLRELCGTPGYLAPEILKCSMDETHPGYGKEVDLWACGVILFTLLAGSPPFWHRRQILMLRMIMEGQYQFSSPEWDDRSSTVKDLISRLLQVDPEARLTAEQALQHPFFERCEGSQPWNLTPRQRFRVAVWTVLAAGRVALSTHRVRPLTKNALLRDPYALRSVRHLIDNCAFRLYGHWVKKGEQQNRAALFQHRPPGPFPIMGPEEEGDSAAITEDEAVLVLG
Conditions: at 0.1 µM.

In test [7] the target is T1, Phosphorylase b kinase gamma catalytic chain, liver/testis isoform (Homo sapiens). The note with it: at 1 µM.
For test [8], the target named is Serine/threonine-protein kinase pim-1 (Homo sapiens) (UniProt P11309). Conditions: at 0.1 µM.
For test [9] the target is unchanged. The note with it: at 1 µM.
In test [10] the target is Serine/threonine-protein kinase pim-2 (Homo sapiens) (UniProt Q9P1W9). Conditions: at 0.1 µM.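 Note: reported value is the mean percent inhibition of PIM2, measured in the GSK PKIS kinase inhibitor set screen.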

Structures are written as SMILES.

Experimental findings from ChEMBL document CHEMBL1961873, “Compounds: GSK PKIS; Assays: Nanosyn kinase panel” (2012) are described below.

Sequence of Phosphorylase b kinase gamma catalytic chain, skeletal muscle/heart isoform (Homo sapiens) (Q16816 whole entry, looked up, canonical isoform): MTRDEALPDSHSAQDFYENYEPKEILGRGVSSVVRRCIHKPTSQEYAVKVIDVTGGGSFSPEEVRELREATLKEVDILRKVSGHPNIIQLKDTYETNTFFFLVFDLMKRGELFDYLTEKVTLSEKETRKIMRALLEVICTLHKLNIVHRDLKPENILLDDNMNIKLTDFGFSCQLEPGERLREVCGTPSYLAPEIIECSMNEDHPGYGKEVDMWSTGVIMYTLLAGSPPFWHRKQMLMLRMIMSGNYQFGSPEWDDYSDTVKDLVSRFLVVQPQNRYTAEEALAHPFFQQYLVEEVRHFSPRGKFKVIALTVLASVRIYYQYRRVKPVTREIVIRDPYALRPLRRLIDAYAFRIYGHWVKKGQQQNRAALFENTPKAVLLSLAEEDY
Sequence of Serine/threonine-protein kinase pim-1 (Homo sapiens) (P11309 whole entry, looked up): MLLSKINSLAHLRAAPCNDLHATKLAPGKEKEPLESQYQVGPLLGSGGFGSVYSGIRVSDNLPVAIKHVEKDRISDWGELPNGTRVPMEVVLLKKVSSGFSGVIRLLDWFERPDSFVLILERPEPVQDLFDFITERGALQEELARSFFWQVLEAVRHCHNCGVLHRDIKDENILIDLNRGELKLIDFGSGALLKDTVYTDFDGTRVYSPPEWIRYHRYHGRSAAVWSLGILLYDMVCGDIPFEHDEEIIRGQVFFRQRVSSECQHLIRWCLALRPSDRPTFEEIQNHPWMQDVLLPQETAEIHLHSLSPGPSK
Sequence of PAS domain-containing serine/threonine-protein kinase (Homo sapiens) (Q96RG2 whole entry, the tested form may be a part): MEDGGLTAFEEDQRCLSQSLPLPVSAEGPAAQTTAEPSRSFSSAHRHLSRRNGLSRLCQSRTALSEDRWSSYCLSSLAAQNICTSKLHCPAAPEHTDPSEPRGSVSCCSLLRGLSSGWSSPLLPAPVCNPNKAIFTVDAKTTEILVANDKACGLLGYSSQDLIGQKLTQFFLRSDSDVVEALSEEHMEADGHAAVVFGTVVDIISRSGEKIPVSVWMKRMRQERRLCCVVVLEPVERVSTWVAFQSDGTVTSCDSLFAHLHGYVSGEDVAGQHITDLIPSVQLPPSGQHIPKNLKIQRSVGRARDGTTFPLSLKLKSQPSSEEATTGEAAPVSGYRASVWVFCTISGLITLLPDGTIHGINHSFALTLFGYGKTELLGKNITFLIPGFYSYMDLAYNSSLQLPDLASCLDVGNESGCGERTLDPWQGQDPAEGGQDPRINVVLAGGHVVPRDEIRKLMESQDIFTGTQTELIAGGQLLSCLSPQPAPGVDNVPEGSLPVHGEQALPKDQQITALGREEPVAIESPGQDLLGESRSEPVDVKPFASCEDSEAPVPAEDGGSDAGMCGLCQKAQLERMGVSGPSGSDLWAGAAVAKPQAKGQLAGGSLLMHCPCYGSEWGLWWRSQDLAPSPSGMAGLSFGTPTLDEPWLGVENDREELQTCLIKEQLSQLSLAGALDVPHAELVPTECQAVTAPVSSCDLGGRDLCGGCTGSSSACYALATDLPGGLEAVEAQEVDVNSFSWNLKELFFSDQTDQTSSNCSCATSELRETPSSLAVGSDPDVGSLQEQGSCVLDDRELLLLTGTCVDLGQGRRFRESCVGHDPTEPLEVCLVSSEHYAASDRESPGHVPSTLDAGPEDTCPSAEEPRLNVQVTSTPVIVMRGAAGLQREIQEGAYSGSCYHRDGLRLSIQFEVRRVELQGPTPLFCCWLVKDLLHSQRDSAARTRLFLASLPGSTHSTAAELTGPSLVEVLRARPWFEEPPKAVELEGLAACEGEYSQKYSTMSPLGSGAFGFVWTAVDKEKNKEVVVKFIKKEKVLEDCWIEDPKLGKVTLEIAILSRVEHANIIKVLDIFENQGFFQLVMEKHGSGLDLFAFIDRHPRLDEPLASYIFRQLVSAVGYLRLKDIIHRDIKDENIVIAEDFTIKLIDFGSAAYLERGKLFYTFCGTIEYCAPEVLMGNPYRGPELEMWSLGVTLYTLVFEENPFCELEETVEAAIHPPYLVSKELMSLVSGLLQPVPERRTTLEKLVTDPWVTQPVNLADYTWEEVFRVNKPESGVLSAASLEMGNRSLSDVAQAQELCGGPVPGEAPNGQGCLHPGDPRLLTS
Sequence of Serine/threonine-protein kinase pim-2 (Homo sapiens) (Q9P1W9 whole entry, looked up): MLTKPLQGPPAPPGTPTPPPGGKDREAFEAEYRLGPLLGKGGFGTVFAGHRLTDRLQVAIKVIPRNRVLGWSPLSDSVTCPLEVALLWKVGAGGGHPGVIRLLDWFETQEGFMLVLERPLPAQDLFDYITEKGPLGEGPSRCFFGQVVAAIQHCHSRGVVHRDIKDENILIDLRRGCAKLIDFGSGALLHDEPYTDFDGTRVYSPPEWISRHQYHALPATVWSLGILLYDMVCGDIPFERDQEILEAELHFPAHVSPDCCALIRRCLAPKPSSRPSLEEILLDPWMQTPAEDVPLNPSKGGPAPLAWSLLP
Sequence of Serine/threonine-protein kinase MARK2 (Homo sapiens) (Q7KZI7 whole entry, the tested form may be a part): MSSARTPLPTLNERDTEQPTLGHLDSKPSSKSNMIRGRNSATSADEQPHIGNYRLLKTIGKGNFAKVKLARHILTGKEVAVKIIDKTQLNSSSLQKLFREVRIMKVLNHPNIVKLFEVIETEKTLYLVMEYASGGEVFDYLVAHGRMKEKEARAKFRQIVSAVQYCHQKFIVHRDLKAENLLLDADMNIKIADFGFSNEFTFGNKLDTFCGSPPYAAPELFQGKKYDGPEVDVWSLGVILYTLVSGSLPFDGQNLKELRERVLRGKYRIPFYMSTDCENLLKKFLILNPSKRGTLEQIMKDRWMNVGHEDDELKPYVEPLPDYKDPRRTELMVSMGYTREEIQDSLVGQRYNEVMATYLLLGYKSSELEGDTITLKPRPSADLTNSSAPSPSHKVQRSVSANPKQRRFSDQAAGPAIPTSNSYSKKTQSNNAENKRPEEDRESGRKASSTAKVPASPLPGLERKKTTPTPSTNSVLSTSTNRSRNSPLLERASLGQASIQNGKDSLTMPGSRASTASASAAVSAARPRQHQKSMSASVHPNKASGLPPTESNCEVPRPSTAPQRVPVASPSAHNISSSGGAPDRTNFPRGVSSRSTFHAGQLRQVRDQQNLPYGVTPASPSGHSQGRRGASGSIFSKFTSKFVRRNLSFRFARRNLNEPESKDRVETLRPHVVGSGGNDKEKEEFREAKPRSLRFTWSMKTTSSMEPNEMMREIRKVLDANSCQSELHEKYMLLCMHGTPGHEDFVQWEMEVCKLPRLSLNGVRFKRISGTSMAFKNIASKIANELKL

By inhibition is commonly meant the relative decrease from the control value, in per cent. As for `CCS(=O)(=O)c1ccc(OC)c(Nc2ncc(-c3cccc(OC)c3)o2)c1`, the inhibition in test [1] was 1.4%; in [2] it was 0.21%; in test [3] it was -1.97%; in test [4], 1.03%; in test [5] it was 18.3%; in [6], 2.69%. Besides, the inhibition is -0.05% in test [7], 1.53% in test [8], 2.93% in [9] and 0.07% in test [10].
For `CCOc1nccc2c1nc(-c1nonc1N)n2CC`, the inhibition in test [1] was determined as 1.46%; in test [2], 1.66%; in [3], 5.36%; in test [4] it was 3.39%; in test [5], 5.97%; in test [6] it was 4.34%. In addition, the inhibition in [7] came out at 9.55%; in test [8] it was 0.76%; in test [9] it was 2.04%; in [10], 0.25%.
`NS(=O)(=O)c1ccc(NC=C2C(=O)Nc3ccc4ncsc4c32)cc1`: the inhibition in test [1] is 46.2%; in test [2] it was 0.44%; in test [3], -0.6%; in test [4], 20.3%; in test [5] it was 66.4%; in test [6] it was 8.94%. Also, the inhibition in test [7] is 32.1%; in [8] it was 2.48%; in test [9] it was 9.5%; in test [10], 1.26%.
In the case of `CN(C)CCCn1c(-c2nonc2N)nc2cnccc21`, the inhibition was 2.24% in test [1]; -0.11% in [2]; -0.83% in [3]; 2.33% in test [4]; 2.88% in [5]; 4.54% in test [6]. Also, the inhibition is 2.43% in test [7], 2.81% in test [8], 18.9% in test [9] and -0.04% in [10].
As to `COc1cc2ncnc(Nc3ccc(C)c(O)c3)c2cc1OC`, the inhibition is 0.64% in test [1]; -0.16% in [2]; 0.97% in test [3]; 6.64% in test [4]; 23.5% in test [5]; 5.48% in test [6]. Also, the inhibition came out at 7.74% in [7], 1.41% in test [8], 1.44% in test [9] and 1.6% in [10].
For the compound `CN(C)C(=O)O[C@@H]1CN[C@@H](C#Cc2cc3ncnc(Nc4ccc(OCc5cccc(F)c5)c(Cl)c4)c3s2)C1`, the inhibition in test [1] is 1.06%; in test [2], -0.1%; in [3] it was -0.12%; in test [4], 0.51%; in test [5] it was -3.21%; in test [6], 1.07%. Also, the inhibition was -1.09% in test [7], 1.41% in test [8], 0.48% in test [9] and 0.15% in test [10].
On to `CCCN1CCCC(c2ccc(Nc3nc(Nc4cc(F)ccc4C(N)=O)c4cc[nH]c4n3)c(OC)c2)C1` (stereo not given), for which the inhibition in [1] is 40%; in test [2], -0.3%; in test [3], 8.59%; in test [4], 51.2%; in test [5], 77.8%; in test [6], 26.9%. The inhibition in [7] was determined as 67.6%; in test [8], 11.7%; in test [9], 50.8%; in [10], 0.9%.
Regarding `Nc1nccc(-c2c(-c3ccc(F)cc3)nn3cc(C(F)(F)F)ccc23)n1`, the inhibition is -0.77% in [1]; 0.89% in test [2]; 0.42% in [3]; 3.63% in [4]; 3.94% in [5]; 0.86% in test [6]. For the same compound, the inhibition was 0.54% in test [7], 0.21% in test [8], -0.89% in test [9] and -0.09% in test [10].
`FC(F)(F)c1ccc(-c2nn3ncccc3c2-c2ccnc(Nc3ccc4c(c3)OCCO4)n2)cc1`: the inhibition came out at 4.45% in test [1]; 6.37% in test [2]; 10.9% in [3]; 7.07% in test [4]; 8.64% in test [5]; 0.59% in test [6]. Besides, the inhibition in test [7] turned out to be 6.97%; in test [8], 0.47%; in test [9] it was 1.86%; in test [10], 6.45%.
As to `ON=C1CCc2cc(-c3nc(C4CCNCC4)[nH]c3-c3ccncc3)ccc21`, the inhibition in [1] is 2.57%; in test [2], 0.03%; in [3], -0.46%; in test [4], 0%; in test [5], 1.5%; in test [6], 0.29%. The inhibition is -2.23% in [7], 1% in test [8], 0.9% in [9] and 0.25% in test [10].
`CN(C)c1cc2c(Nc3ccc4c(cnn4Cc4ccccc4)c3)ncnc2cn1`: the inhibition in test [1] was 0.46%; in test [2] it was 0.31%; in test [3], -1.1%; in test [4], 2.72%; in test [5] it was 4.62%; in test [6], 3.31%. Moreover, the inhibition in [7] is 1.97%; in test [8], -0.22%; in test [9], 1.78%; in [10], -0.29%.
On to `Cc1ccc(C(=O)NC2CC2)cc1-c1ccc2[nH]ncc2c1`, for which the inhibition was 5.77% in [1]; 1.24% in [2]; 1.27% in [3]; -0.37% in test [4]; 1.36% in test [5]; -5.73% in [6]. Further, the inhibition was -5.52% in test [7], 1.72% in test [8], 4.32% in test [9] and 0.52% in test [10].
Consider `NC(=O)c1sc(-n2cnc3ccccc32)cc1OCc1ccccc1Br`, for which the inhibition in test [1] is 6.32%; in test [2], -0.54%; in test [3] it was -0.07%; in test [4] it was 2.76%; in test [5], 6.49%; in test [6], 4.32%. The inhibition was 5.93% in [7], 0.2% in test [8], 3.08% in [9] and -0.36% in test [10].
For `CN(C)C(=O)O[C@H]1CN[C@H](C#Cc2cc3ncnc(Nc4ccc(OCc5cccc(F)c5)c(Cl)c4)c3s2)C1`, the inhibition in test [1] was 1.09%; in test [2] it was 0.16%; in test [3] it was -0.64%; in [4], 2.62%; in [5], 2.71%; in test [6], 2.94%. Besides, the inhibition was -0.02% in [7], -0.09% in [8], 0.1% in test [9] and 0.57% in [10].
For the compound `CCS(=O)(=O)c1ccc(OC)c(Nc2nccc(N(C)c3ccc4c(C)n[nH]c4c3)n2)c1`, the inhibition was 3.54% in test [1]; -0.44% in [2]; 0.34% in [3]; 6.38% in [4]; 6.76% in [5]; 6.39% in test [6]. Also, the inhibition in test [7] was 4.62%; in test [8], 1.18%; in test [9] it was 1.44%; in test [10] it was 0.05%.
In the case of `COc1cc(Nc2nccc(-c3cnn4ncccc34)n2)cc(OC)c1`, the inhibition is 20% in test [1]; 0.79% in test [2]; -0.31% in [3]; 7.9% in test [4]; 39.2% in test [5]; 2.69% in [6]. For the same compound, the inhibition in test [7] was 15.6%; in test [8] it was 1.41%; in test [9], 6.3%; in [10] it was 1.22%.
